Experimental findings from PubChem BioAssay (NCATS) are described below.

Inconclusive results are not listed. A call without a number means that no potency is given here. Activity calls are given as the source filed them. Calls follow the shape of the full dose curve.

A short description of this experiment: qHTS assay for small molecule disruptors of the mitochondrial membrane potential - 5 hr assay (AID 651755). Also: nearly all actives have a fitted effect of over 40% in size. The following applies: JC-1-type ratio dye; series mostly up to 92.2 µM. Put shortly:
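HepG2 cells (2,000/well), attached overnight, exposed to compound 5 hr at 37C, then Mito-MPS dye 30 min. Fluorescence read for monomers (490/535 nm) and aggregates (540/590 nm).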
`Oc1cccc(Cl)c1Cl`: the Potency entry was “inactive”.
Consider `CCC/C=N/O`, for which the Potency result is “inactive”.
As for `Nc1cccc2ccccc12`, the Potency entry is “inactive”.
The result for `Cc1cnc[nH]1` reads “inactive”.
The result for `CN(C)N=O` reads “inactive”; that for `C=C(Cl)CCl`, “inactive”.
Take `ClCCOCOCCCl`: the Potency result was “inactive”.
Consider `CCCCOCC1CO1` (stereo not drawn), for which the Potency entry was “inactive”.
Regarding `O=C(O)c1cccc(Cl)c1`, the Potency result was “inactive”.
In the case of `C1CC2OC2CC1C1CO1` (stereo not drawn), the Potency result was “inactive”.
In the case of `Brc1cccc(-c2ccccc2)c1`, the Potency result is “inactive”.
In the case of `Oc1c(Cl)cccc1Cl`, the Potency result was “inactive”.
The result for `ClCCOCCCl` reads “inactive”; that for `CC(C)C#N`, “inactive”; that for `c1ccc2c(c1)CCNC2`, “inactive”.
The result for `O=[N+]([O-])c1ccc(Cl)c(Cl)c1Cl` reads “inactive”; that for `OCCBr`, “inactive”; that for `CC(C)(C)C(O)(CCc1ccc(Cl)cc1)Cn1cncn1` (stereo not drawn), “inactive”.
With `N#CCCCCC#N`, the Potency result was “inactive”.
On to `CN=C=O`, for which the Potency entry is “inactive”.
Take `CCCCCC[N+](=O)[O-]`: the Potency entry is “inactive”.
Turning to `CC(=O)CCC(C)=O`, the Potency result was “inactive”.
As for `C=CC(=O)OCC(CC)CCCC` (stereo not drawn), the Potency entry is “inactive”.
